Laboratory results published in PubChem BioAssay AID588413 (Sanford-Burnham Center for Chemical Genomics, 2011).
Among all 340,000 compounds or so, about 2,500 (0.74%) were called active.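 Rule for the calls: active = inhibition above about 55% (limit read from the data); inactive = the rest.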 Only a selection was taken, and actives are over-represented in it overall.

assay: Gli-Sufu pathway antagonists, primary screen, luciferase luminescence, Sufu-KO-LIGHT cells, uHTS (AID 588413); conditions: Sufu-KO-LIGHT fibroblasts, Gli luciferase reporter luminescence; at 5 µM; hits give high values;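 note: 0% = DMSO-treated cells and 100% = wells with medium but no cells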

SMILES	inhibition
COC(=O)CC(CC(=O)OC)n1cccc1	6.12% (inactive)
CCOc1cccc(NC(=O)Cn2nc(-c3ccc4c(c3)OCCO4)ccc2=O)c1	-1.4% (inactive)
COc1ccc(CCC(=O)c2ccc(OC)cc2)cc1	1.15% (inactive)
CCOc1ccccc1N1CN(Cc2ccccc2)CNC1=S	-9.38% (inactive)
CCOc1ccc(NC(=S)N2CCCCCC2)cc1	-2.25% (inactive)
NC(=O)c1ccc(N2CCCC2)nc1	1.14% (inactive)
CCCC1=Nc2cc(C(=O)NCCN3CCCC3)ccc2Sc2ccccc21	18.7% (inactive)
Nc1ccc(C(=O)N2CCN(S(=O)(=O)c3ccc(Cl)cc3)CC2)cc1[N+](=O)[O-]	98.7% (active)
CCOC(=O)C1CCCN(C(=O)C2CCN(S(=O)(=O)c3ccc(Cl)c(C(F)(F)F)c3)CC2)C1 (stereo not given)	3.88% (inactive)
CC1CCCN(C(=O)CN2C(=O)c3ccccc3S2(=O)=O)C1 (stereo not given)	6.76% (inactive)
O=C(N/N=C/c1ccccn1)C12CC3CC(CC(C3)C1)C2	-2.98% (inactive)
CC(C)Nc1nnc(SCC(=O)/C=C2\N(C)c3ccccc3C2(C)C)s1	2.92% (inactive)
Cc1ccc(C)c(OCC(=O)NNC(=O)C2CCC2)c1	3% (inactive)
Oc1c(CN2CCCC2)cc(COCc2ccccc2)c2cccnc12	77.7% (active)
CCN1/C(=C/C(=S)Nc2ccccc2)Sc2ccccc21	67.6% (active)
Cc1nn(C)c(Cl)c1CN1CCC(n2nccc2NC(=O)C2CCCC2)CC1	61.7% (active)
COc1cccc(/C=N/Nc2ncc(C(F)(F)F)cc2Cl)c1O	59.1% (active)
COc1ccc(Cc2nnc(N/N=C/c3ccccc3O)[nH]c2=O)cc1OC	88.1% (active)
CCNC(=S)NNC(=O)c1ccc2ncccc2c1	-4.73% (inactive)
CCOC(=O)c1sc2nc(C)nc(Nc3ccc(OC)c(OC)c3)c2c1C	12.9% (inactive)
COc1cccc(NC(=O)Cn2cnc3sc(C)c(S(=O)(=O)N4CCN(C)CC4)c3c2=O)c1	-2.51% (inactive)
COc1cccc(-n2nc(C(=O)N3CCN(Cc4ccccc4)CC3)c3ccccc3c2=O)c1	11% (inactive)
COc1cccc(Oc2ccc(N)cc2)c1	-23.1% (inactive)
CN(C)C(=O)COC(=O)c1cccc(S(=O)(=O)N2CC3(C)CC2CC(C)(C)C3)c1 (stereo not given)	0.32% (inactive)

SMILES	inhibition
COc1cc(C(F)(F)F)nc2c(Br)c(C(C)(C)C)nn12	4.44% (inactive)
COc1ccccc1N1CCN(Cc2ccc(OC)c3ccccc23)CC1	10.6% (inactive)
CCC(=O)N1CCc2cc(Br)c(S(=O)(=O)NCCN3CCCCC3CC)cc21 (stereo not given)	-20.7% (inactive)
Cc1ccc(NC(=O)CN(C)CC(=O)Nc2cccc(F)c2)cc1[N+](=O)[O-]	67.2% (active)
O=C(CCc1ccccc1)Nc1ccnn1C1CCN(Cc2ccc(OCCO)cc2)CC1	11.7% (inactive)
CC(=O)Nc1ccc(S(=O)(=O)N2CCN(C(=O)c3ccccc3F)CC2)cc1	4.91% (inactive)
O=C(CSC(=S)N1CCCCC1)c1c(F)cccc1F	-23.9% (inactive)
O=C(C1CCCO1)N1CCN(C(=S)NC2CC2)CC1 (stereo not given)	-11.3% (inactive)
C=CC(=O)Nc1ccc(Nc2ccnc(Nc3ccc(N4CCN(C)CC4)cc3)n2)cc1	21.8% (inactive)
C=CCn1c(C)cc(C2=NNC(=NCC)SC2)c1C	93% (active)
Cc1ccc(S(=O)(=O)N2C[C@@H]3CCCC[C@@H]3[C@@H](C)[C@H]2c2cn(Cc3ccccc3)c3ccc(F)cc23)cc1	72.8% (active)
FC(F)(F)c1cccc(N/N=C/c2ccccc2)c1	2.85% (inactive)
CCOC(=O)c1cnc(Nc2nc3ccccc3o2)nc1CSC(=S)N1CCCCC1	57.2% (active)
CC(C)C(C)NC(=O)COc1nc2ccccc2nc1N(C)C1CCCCC1 (stereo not given)	-2.52% (inactive)
COc1ccc(NC(=O)/C(N=Nc2cccc(S(=O)(=O)Nc3ccc(SC(F)F)cc3)c2)=C(\C)O)cc1	-4.13% (inactive)
Cc1ccc2c(c1)N(CC(=O)NCCc1ccc(Cl)cc1)C(=O)c1cccnc1O2	-9.76% (inactive)
CC(=O)N1CCCc2cc(S(=O)(=O)N3CCCC(C(=O)N4CCN(c5cccc(Cl)c5)CC4)C3)ccc21 (stereo not given)	64.5% (active)
CCS(=O)(=O)Nc1ccc(C2=NN(S(=O)(=O)c3ccc(F)cc3)C(c3ccco3)C2)cc1 (stereo not given)	1.29% (inactive)
Cn1c(=O)c2c(nc(NCCc3ccccc3)n2Cc2ccccc2)n(C)c1=O	62.7% (active)
Cc1noc(NS(=O)(=O)c2ccc(N3CC(O)=C(c4ccccc4)C3=N)cc2)c1C	-2.28% (inactive)
O=c1c2ccccc2ncn1/N=C/c1ccccc1	20.9% (inactive)
N#CCC(=O)Nc1ccc(C(=O)OCC(=O)Nc2sc3c(c2C#N)CCCC3)cc1	-9.19% (inactive)
C=CC[C@H](CC(=O)OC(C)(C)C)C(=O)OC[C@H]1CCCN1C(=O)[C@H](CC=C)CC(=O)N(CCO)Cc1ccccc1	7.8% (inactive)
CCN(CCO)C(=S)Nc1cc(C(=O)OC)ccc1C(=O)OC	96.9% (active)

SMILES	inhibition
Cc1c(NC(=O)CSc2cccc3cccnc23)c(=O)n(-c2ccccc2)n1C	8.55% (inactive)
CNC(=S)N1CCN(c2ccccn2)CC1	2.59% (inactive)
O=C(COC(=O)c1ccc(O)cc1O)c1ccc2c(c1)OCCO2	-30.6% (inactive)
CCCCNc1nc2c(c(=O)n(C)c(=O)n2C)n1Cc1cccc(OC)c1	73.1% (active)
Cc1ccc(NC(=O)c2sccc2C)cc1[N+](=O)[O-]	-30.3% (inactive)
O=C(c1ccccc1)c1ccc2nc(N3CCCCC3)c3nncn3c2c1	6.66% (inactive)
NC(=S)NN=C1CCCC(C(F)(F)F)C1 (stereo not given)	4.43% (inactive)
Cc1ccc(S(=O)(=O)N2CCN(C(=O)c3ccc(-n4cncn4)c([N+](=O)[O-])c3)CC2)cc1	1.3% (inactive)
COc1ccc(OC)c(C2C3=C(N=c4s/c(=C\c5cccc(O)c5)c(=O)n42)c2ccccc2CC3)c1 (stereo not given)	-4.15% (inactive)
CNC(=O)c1ccsc1NC(=O)c1ccc(S(=O)(=O)N2CCc3ccccc32)cc1	5.3% (inactive)
COc1ccc(CCNC(=O)CSc2nc3[nH]ncc3c(=O)n2-c2cccc(C(F)(F)F)c2)cc1OC	0.76% (inactive)
O=C(CCS(=O)(=O)c1cccc2nonc12)NCCc1ccccc1Cl	4.43% (inactive)
CC(=O)OCCC(C)C	57.4% (active)
C=CCc1c(C)nc2cc(-c3ccccc3)[nH]n2c1=O	27.4% (inactive)
CCC1CCCCN1CCCNC(=O)Cn1nc(-c2ccccc2)ccc1=O (stereo not given)	57% (active)
COc1cccc(-n2cc3c(c2-c2ccccc2)c(=O)n(C)c(=O)n3C)c1	1.34% (inactive)
CC(=O)c1ccc(Oc2cc(C)nc(-n3nc(C)cc3C)n2)cc1	30.8% (inactive)
CCN(CC)S(=O)(=O)c1ccc(N(C)Cc2ccc(C(F)(F)F)cc2)nc1	17.7% (inactive)
COCCn1c(C)cc(C(=O)COC(=O)/C=C/c2cccc(OC)c2)c1C	0.01% (inactive)
CCOC(=O)CCNC(=O)N1CCCC(C(=O)c2ccccc2SC)C1 (stereo not given)	4.81% (inactive)
CC(=O)c1c(O)cc2n(c1=O)-c1ccc(Cl)cc1C2(C)C	-0.02% (inactive)
CN(C(=O)c1cccc([N+](=O)[O-])c1)c1ccccc1C(=O)NCc1ccccc1	0.49% (inactive)
CCCCn1nc(C(=O)Nc2cccc(C(=O)NC3CC3)c2)c2ccccc2c1=O	-0.59% (inactive)
CCOc1cc(C2/C(=C(/O)c3ccc(S(=O)(=O)N4CCCCC4)cc3)C(=O)C(=O)N2CCOC)ccc1O (stereo not given)	-6.41% (inactive)

SMILES	inhibition
Cc1cc(C(=O)NCCc2ccc(Cl)cc2)n(-c2ccccc2)n1	-16.3% (inactive)
CCOc1ccccc1NC(=S)C(=C([O-])c1ccc2c(c1)OCCO2)[n+]1ccc(CC)cc1	-43.8% (inactive)
COc1ccccc1CN1CCN(C(c2ccccc2)c2ccccc2)CC1	25.4% (inactive)
CCCn1c2ccccc2c2cnn(CC(=O)NCCCN3CCCCC3CC)c(=O)c21 (stereo not given)	12.7% (inactive)
O=C(COc1cccnc1[N+](=O)[O-])Nc1ccc(Cl)cc1F	-19.8% (inactive)
CC1(C)CC(=O)NC=C(c2ccccc2)C1	1.28% (inactive)
CCNc1nc(SCCOc2ccccc2)nc(N(C)C)n1	17.6% (inactive)
COc1ccc(C(=O)N2CCCC(C(=O)c3ccccc3OC)C2)cc1OC (stereo not given)	-11.7% (inactive)
Cc1ccc(O)c(NC(=S)NC(=O)COc2ccc(Br)cc2)c1	-1.7% (inactive)
CCC(C)Cn1c(O)cc2nn(-c3nc4ccccc4s3)c(=O)c-2c1C (stereo not given)	83.4% (active)
CC(C)c1ccc(C2C(C#N)=C(N)Oc3c2oc(CO)cc3=O)cc1 (stereo not given)	-0.24% (inactive)
CC1(C)CC(N2CCN(C(c3ccccc3)c3ccccc3)CC2)=CC(=[N+]2CCCCC2)C1	89.2% (active)
CC(=O)Nc1ccccc1C(=O)C(=O)Nc1ccc(F)cc1	-24.7% (inactive)
CCc1ccc(C(=O)C(C)OC(=O)CN2C(=O)NC3(CCCC3)C2=O)cc1 (stereo not given)	-24.9% (inactive)
CCn1cc(C(=O)NCC2COc3ccccc3O2)c2cc(OC)c(OC)cc2c1=O (stereo not given)	10.7% (inactive)
CCNCCC(=O)N1c2ccccc2Sc2ccc(NC(=O)OCC)cc21	26.4% (inactive)
CCOC(=O)C(CO)NC(=O)C1(NC(C)=O)CCCC1 (stereo not given)	-2.14% (inactive)
O=C(CN(CC1CCCO1)C(=O)CNS(=O)(=O)c1ccc(F)cc1)NCc1ccco1 (stereo not given)	0.03% (inactive)
O=C(CSCc1ccccc1)N1CCc2ccccc21	-87.8% (inactive)
CCC1CCCCN1C(=O)CSc1nc2c(c(=O)n1C)SC(C)C2 (stereo not given)	1.3% (inactive)
CCCCC(=O)N1CC2(C)CN(C(=O)CCCC)CC(C)(C1)C2=O	-15.8% (inactive)
CC(C)OCC(O)CN1CCN(C(c2ccccc2)c2ccccc2)CC1 (stereo not given)	76.8% (active)
CC(C)CC(=O)NC(=S)NNC(=O)c1cccc([N+](=O)[O-])c1	-4.7% (inactive)
